TGFb SMAD3 inh = qHTS for Inhibitors of TGF-b. HepG2 CAGA-GFP TGF-b/SMAD3 reporter, GFP fluorescence, 18 h; TGF-beta stimulated, 500 pg/mL final. Potency, µM (doses to about 46.1 µM), for inactives: top-dose activity, negative = inhibition, usual class: inhibitors. 410,000 compounds, 1.2% hits; note: potency is the fitted concentration of half-maximal effect; % is set by controls: 0 for no effect and ±100 for the full control effect; nearly all actives have a fitted effect of over 65% in size
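Per well, imaged GFP fluorescence of HEPG2 CAGA-GFP cells gives the signal; cells get compound, then TGF-beta (500 pg/mL final), 18 h at 37 degrees C; %Activity versus -TGF-beta and +DMSO controls.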
HepG2 tox = qHTS for Inhibitors of TGF-b: Cytotox Counterscreen; HepG2 CAGA-GFP viability, ATP luminescence, 18 h; Potency, µM (highest dose often 46.1 µM), for inactives: at the highest dose activity change, negative = cytotoxicity, most hits filed as cytotoxic; 410,000 compounds, 0.76% hits; AID 588856, 2011; note: potency is the fitted concentration of half-maximal effect
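HepG2 CAGA-GFP cells (1000/well, DMEM with 1% FBS) received compound, then TGF-beta at 500 pg/mL final, and were incubated 18 hours at 37 degrees C. Viability was read by CellTiter-Glo luminescence. Media-only wells were set as complete cell-killing and DMSO as no toxicity.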
TDP1 cell noCPT = qHTS for Inhibitors of human tyrosyl-DNA phosphodiesterase 1 (TDP1): qHTS in cells in absence of CPT | DT40 Tdp1-/- hTDP1 cells, no CPT, ATP luminescence, 48 h | Potency, µM (doses to about 46.2 µM), for inactives: at the highest dose activity change, negative = growth inhibition, actives largely listed as inhibitors | 420,000 compounds, 15% hits | AID 686978, 2013; note: potency is the fitted concentration of half-maximal effect; % is set by controls: 0 for no effect and ±100 for the full control effect; nearly all actives have a fitted effect of over 55% in size
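Chicken DT40 Tdp1-/- cells complemented with human TDP1, screened without camptothecin (DMSO vehicle only), 400 cells/well. Compounds pin-transferred, cells incubated at 37 °C for at least 48 hr. Growth read as ATP-dependent luminescence (CellTiter-Glo, 30 min at RT).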
IL-1B inflam inh = qHTS for Inhibitors of Inflammasome Signaling: IL-1-beta AlphaLISA Primary Screen. THP-1 LPS/ATP IL-1B secretion, AlphaLISA, 16 h; active compounds read low. activity change, % at 57.5 µM. 360,000 compounds, 4.7% hits; in the data active = activity change below about -50%; inconclusive = mostly about -30% to -49%; note: % is set by controls: 0 for no effect and ±100 for the full control effect
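Secreted IL-1B measured by AlphaLISA bead assay after 16 h compound exposure of THP-1 cells; compounds (final up to 57.5 uM) added 1 h before LPS (250 ng/mL) and ATP (1.25 mM) stimulation; lower signal means less secretion.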
DT40 TDP1 CPT = qHTS for Inhibitors of human tyrosyl-DNA phosphodiesterase 1 (TDP1): qHTS in cells in presence of CPT | Potency, µM (doses to about 46.2 µM), without a hit: at the top dose activity change, negative = growth inhibition, usual class: inhibitors | chicken DT40 Tdp1-/-;hTDP1 cells + 20 nM CPT, ATP luminescence, 48 h | 420,000 compounds, 12% hits; note: potency is the fitted concentration of half-maximal effect; % is set by controls: 0 for no effect and ±100 for the full control effect; nearly all actives have a fitted effect of over 55% in size
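Cell growth measured by CellTiter-Glo luminescence after a minimum 48 h, 37 C compound exposure with 20 nM CPT in Tdp1-knockout DT40 cells stably expressing hTDP1, seeded 400/well; qHTS titration format.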
TDP1 inh = qHTS Assay for Inhibitors of Tyrosyl-DNA Phosphodiesterase (TDP1); Tyrosyl-DNA phosphodiesterase 1 (Homo sapiens), Q9NUW8; recombinant TDP1, AlphaScreen DNA substrate cleavage; Potency, µM (highest dose often 130 µM), for inactives: at the top dose activity change, negative = inhibition, hits mostly inhibitors; 350,000 compounds, 0.28% hits; note: potency is the fitted concentration of half-maximal effect; % is set by controls: 0 for no effect and ±100 for the full control effect; nearly all actives have a fitted effect of over 40% in size
Target sequence (Q9NUW8 whole entry, looked up): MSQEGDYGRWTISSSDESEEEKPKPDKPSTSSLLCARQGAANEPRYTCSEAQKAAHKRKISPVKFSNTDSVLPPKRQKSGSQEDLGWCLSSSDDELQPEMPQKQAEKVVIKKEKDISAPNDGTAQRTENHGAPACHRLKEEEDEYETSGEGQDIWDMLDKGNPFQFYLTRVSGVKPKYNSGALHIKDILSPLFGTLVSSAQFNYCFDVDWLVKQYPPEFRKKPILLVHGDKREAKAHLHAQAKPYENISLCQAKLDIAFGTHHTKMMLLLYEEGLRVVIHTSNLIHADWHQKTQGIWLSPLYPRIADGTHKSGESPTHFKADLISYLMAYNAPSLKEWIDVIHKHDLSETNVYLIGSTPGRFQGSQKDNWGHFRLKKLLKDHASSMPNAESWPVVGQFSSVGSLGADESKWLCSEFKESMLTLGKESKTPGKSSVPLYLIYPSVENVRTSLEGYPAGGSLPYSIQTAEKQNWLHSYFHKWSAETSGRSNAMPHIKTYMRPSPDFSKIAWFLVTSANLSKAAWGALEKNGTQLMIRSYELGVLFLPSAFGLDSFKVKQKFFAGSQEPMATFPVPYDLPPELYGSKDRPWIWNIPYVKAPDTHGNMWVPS
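Enzyme-compound mixtures sat 15 min at room temperature, followed by a 5 min reaction with 15 nM final substrate and 10 min with AlphaScreen beads. Recombinant human Tdp1 was used at 1 nM final.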
Numbers without * were called inactive; i = inactive; ? = inconclusive; / = not tested or not shown; [ ] = another dose, or the depositor's remark. Sampled rows, rich in hits. Any-hit rate of the full collection: about 18%. Unless noted, calls come from the whole dose curve; as a rule, active = well fitted curve in the direction sought with a large enough effect; inconclusive = small, poorly fitted or top-dose-only effect, or another doubt; inactive = no such curve, though single readings can be large; an effect the other way counts as inactive or inconclusive.

SMILES	TGFb SMAD3 inh	HepG2 tox	TDP1 cell noCPT	IL-1B inflam inh	DT40 TDP1 CPT	TDP1 inh
CCOC(=O)C1CCC(CN(Cc2ccc(Cl)cc2)S(=O)(=O)c2ccc(Br)cc2)CC1 (configuration not stated)	-5.1%	9.6%	?	/	?	7.8%
Cc1occc1C(=O)N/N=C/C1=C(N2CCOCC2)C(=C/c2ccc(Cl)cc2Cl)/CC1	-16.5%	4.6%	7.31µM*	-6.5	5.8µM*	/
CN(C)c1ccc(-c2nc(NCCc3cnc[nH]3)c3ccccc3n2)cc1	/	/	?	/	13µM*	/
O=C(CCC1N=C2c3ccccc3N=C(SCc3cccc(F)c3)N2C1=O)NCc1ccc(F)cc1 (configuration not stated)	?	-36.0%	18.4µM*	/	?	-0.5%
COc1ccc(-c2noc(C(C)NC(=O)c3ccco3)n2)cc1 (configuration not stated)	?	-7.5%	14.6µM*	/	18.4µM*	4.7%
Cc1ccc(NC(=O)CCN2C(=O)c3ccccc3Sc3ncccc32)cc1	-9.9%	3.0%	16.4µM*	22.7	16.4µM*	1.5%
CCOC(=O)N1CCN(c2c(NCc3ccccc3OC)c(=O)c2=O)CC1	-0.5%	-1.7%	?	18.6	?	1.0%
COC(=O)c1ccc(C)c(NC(=O)CCNC(=O)c2ccc([N+](=O)[O-])cc2)c1	-4.4%	4.47µM*	-9.1%	9.9	-13.3%	0.0%
CCOC(=O)N1CCN(CC(=O)Nc2ccc([N+](=O)[O-])cc2C(=O)Nc2ccccc2F)CC1	1.6%	-20.4%	9.2µM*	23.5	20.6µM*	2.7%
Cc1ccc(SCC(=O)OCC(=O)N(CC(C)C)C2CCS(=O)(=O)C2)cc1C (configuration not stated)	1.8%	-5.8%	-25.5%	8.5	-26.1%	0.2%
C(=C\c1ccncc1)/c1ccncc1	-7.9%	-7.1%	24.0%	-16.2	-0.3%	0.0%
COc1ccncc1-c1csc(C(O)c2ccccc2)n1 (configuration not stated)	39.0%	12.1%	-44.9%	-11.0	?	/
Cc1onc(-c2ccccc2Cl)c1C(=O)Nc1nnc(-c2ccc(Br)cc2)s1	?	-30.0%	?	19.2	16.4µM*	2.2%
CC(C)CC(C)N1CCC(n2nccc2NC(=O)CCc2ccccc2)CC1 (configuration not stated)	-5.8%	-19.8%	-10.1%	-8.1	4.2%	4.2%
CCOC(=O)N1CCN(S(=O)(=O)c2ccc(C)cc2)C1c1ccccc1 (configuration not stated)	0.5%	-16.6%	?	-14.0	?	5.2%
C/C(=N\Nc1ncnc2sc(C)c(C)c12)c1ccccn1	-8.2%	-87.7%	0.0146µM*	-1.1	0.103µM*	/
c1ccc(OC2CCCCC2N2CCOCC2)cc1 (configuration not stated)	-1.9%	1.0%	-0.6%	-5.6	0.3%	/
CCOC(=O)c1c(NC(=O)CSc2cn(CCNC(=O)c3c(F)cccc3F)c3ccccc23)sc2c1CCCC2	-0.4%	-2.2%	?	/	?	8.4%
O=c1cc(CN2CCN(c3cccc(C(F)(F)F)c3)CC2)nc2sccn12	16.1%	-6.8%	?	33.7	?	-2.5%
Nc1cc(-c2ccccc2)ccc1O	-1.9%	-20.5%	?	14.5	-20.2%	6.9%
Cc1ccc(C(O)c2ncc(-c3ccccc3Cl)[nH]2)c(C)c1 (configuration not stated)	-21.7%	-33.2%	-23.3%	-14.2	?	/
c1ccc(Nc2ncnc3ccc(-c4cccnc4)cc23)cc1	/	/	18.4µM*	/	?	-3.8%[56.1 µM]
Cc1cc(C)cc(NC(=O)CC(C)n2nc(C)cc2C)c1 (configuration not stated)	23.0%	-18.7%	?	/	20.6µM*	7.1%
COc1ccc(C2=NN(S(C)(=O)=O)C(c3cn(-c4ccccc4)nc3-c3cccs3)C2)cc1 (configuration not stated)	-6.1%	-0.9%	-2.1%	/	10.3%	7.1%
CNC(=O)C[C@@H]1C(=O)N(CCc2ccccc2)CC1(C)C	3.8%	-2.8%	-10.8%	10.1	21.9%	/
SMILES	TGFb SMAD3 inh	HepG2 tox	TDP1 cell noCPT	IL-1B inflam inh	DT40 TDP1 CPT	TDP1 inh
CCc1ccc(C(=O)Cn2ccsc2=N)cc1	-18.6%	-35.8%	-14.6%	7.8	-12.9%	/
Cc1ccc2ncnc(Nc3ccccc3)c2c1	-8.0%	4.0%	?	-3.0	-22.1%	-5.1%
CN1c2cccc3cccc(c23)N(C)C1(C)C	-21.6%	-2.3%	-13.1%	-0.1	-14.9%	11.9%
CCOCCCNC(=O)C1CCN(c2nc3ccc(Cl)cc3[nH]2)CC1	-1.5%	11.2%	-10.1%	/	-19.3%	0.0%
Cc1cc(N2CCN(Cc3cn(C)nc3-c3cccc(Cl)c3)CC2)cc(C)n1	0.0%	-6.3%	5.8µM*	-82.0*	5.17µM*	2.6%
C#CCN(C(=O)c1cc(COc2ccc(C)c(C)c2)on1)C1CCCCC1	-75.7%	-7.1%	23.1µM*	i	?	-3.8%[56.1 µM]
CCOc1ccc(CCNC(=O)c2ccc(CSCc3ccccc3C)o2)cc1OCC	-26.7%	-31.7%	16.4µM*	/	16.4µM*	5.2%
CN1C[C@@H]2C[C@@H](C3=Cc4cc(Cl)ccc4OC3)N3CCC[C@@]23C1=O	?	-0.1%	-15.9%	?	-7.9%	6.0%
CCc1nc2c(OCC(=O)c3ccc(F)cc3)cccn2c1N(C)C(=O)c1ccc(OC)cc1	-1.4%	-18.0%	-4.9%	-12.1	-14.6%	/
CCCN(C(=O)c1cc(S(=O)(=O)N2CCN(CC)CC2)ccc1Cl)C1CCS(=O)(=O)C1 (configuration not stated)	-0.2%	-2.2%	-2.4%	-8.5	-17.8%	/
O=C1/C(=C\c2cc(Cl)c(O)c(Cl)c2)SC(=S)N1Cc1ccccc1	238.3%	11.2µM*	2.31µM*	-18.9	6.51µM*	/
COc1ccc(Oc2coc3cc(OC(=O)c4cccs4)ccc3c2=O)cc1	-23.3%	8.1%	-28.5%	11.0	-21.3%	-1.9%
CCCn1nc(C(=O)Nc2ccc3c(c2)OCCO3)c2ccccc2c1=O	-0.1%	-6.1%	?	/	?	3.0%
